# PubChem BioAssay (EPA / NIEHS)
# Active and inactive are the calls of the source. The calls were made as follows: active = hit-call score of the fitted dose curve at least 0.9, where 1 is the maximum; inactive = score below 0.9.
# Tests used:
# Details in all cases: mRNA level, 48 h; actives raise or lower the signal
# [1] = read-out: ABC Transporter (ABCC2), ABCC2 (gene 1244); experiment: LTEA_HepaRG_ABCC2: Life Technologies and Expression Analysis (LTEA) Assay for ABC Transporter (ABCC2) using HepaRG (AID 2283464)
# Outline: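 HepaRG, 48 h post-plating; serum-free induction medium; cpd 8-pt, 100 uM top, half-log, 0.5% DMSO, duplicate, 48 h. Readout: ABCC2 mRNA by qRT-PCR, norm. ACTB/GAPDH/POLR2A. Bidirectional fit vs DMSO baseline.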
# [2] = read-out: Broad substrate specificity ATP-binding cassette transporter ABCG2 (Homo sapiens) (UniProt Q9UNQ0); experiment: LTEA_HepaRG_ABCG2: Life Technologies and Expression Analysis (LTEA) Assay for ABC Transporter (ABCG2) using HepaRG (AID 2283465)
# Outline: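 Differentiated HepaRG cells were exposed for 48 h in serum-free induction medium to 8 half-log concentrations, top 100 uM, in 0.5% DMSO. ABCG2 mRNA was measured by qRT-PCR, normalized to ACTB, GAPDH and POLR2A, with bidirectional fitting versus DMSO.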
# [3] = read-out: Peroxisomal acyl-coenzyme A oxidase 1 (ACOX1) gene, ACOX1 (gene 51); experiment: LTEA_HepaRG_ACOX1: Life Technologies and Expression Analysis (LTEA) Assay for Peroxisomal acyl-coenzyme A oxidase 1 (ACOX1) gene using HepaRG (AID 2283467)
# Outline: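 HepaRG cells, plated 48 h then switched to serum-free induction medium, were exposed in duplicate for 48 h to 8-point half-log concentrations up to 100 uM in 0.5% DMSO. ACOX1 mRNA was measured by qRT-PCR, normalized to ACTB/GAPDH/POLR2A, and fitted bidirectionally versus DMSO.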
# [4] = read-out: Alkaline Phosphatase, Placental (ALPP) gene, ALPP (gene 250); experiment: LTEA_HepaRG_ALPP: Life Technologies and Expression Analysis (LTEA) Assay for Alkaline Phosphatase, Placental (ALPP) gene using HepaRG (AID 2283468)
# Outline: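 HepaRG, 48 h plating then 48 h dosing, serum-free induction medium, 0.5% DMSO. 8 conc, half-log, max 100 uM, duplicates. Endpoint: ALPP transcript by qRT-PCR, housekeeping-normalized; gain or loss fitted vs DMSO.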
# [5] = read-out: Bcl-2 (BAD) gene, BAD (gene 572); experiment: LTEA_HepaRG_BAD: Life Technologies and Expression Analysis (LTEA) Assay for Bcl-2 (BAD) gene using HepaRG (AID 2283469)
# Outline: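 Differentiated HepaRG cells were exposed in duplicate in 0.5% DMSO for 48 h to eight-point half-log concentrations up to 100 uM. BAD mRNA was measured by Fluidigm TaqMan qRT-PCR, normalized to ACTB, GAPDH and POLR2A, and fitted bidirectionally against DMSO.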
# [6] = read-out: Bcl-2 (BAX) gene, BAX (gene 581); experiment: LTEA_HepaRG_BAX: Life Technologies and Expression Analysis (LTEA) Assay for Bcl-2 (BAX) gene using HepaRG (AID 2283470)
# Outline: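 Differentiated HepaRG cells exposed 48 h in serum-free induction medium, eight half-log concentrations from 100 uM, in duplicate, 0.5% DMSO vehicle. BAX mRNA by TaqMan qRT-PCR, normalised to ACTB, GAPDH and POLR2A.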
# [7] = read-out: adenosine kinase (ADK) gene, ADK (gene 132); experiment: LTEA_HepaRG_ADK: Life Technologies and Expression Analysis (LTEA) Assay for adenosine kinase (ADK) gene using HepaRG (AID 2283471)
# Outline: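 HepaRG (human liver), 48 h chemical exposure, 8-pt half-log series, top 100 uM, 0.5% DMSO vehicle. Readout: ADK mRNA by qRT-PCR vs housekeeping genes; bidirectional curve fit relative to DMSO baseline.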
# [8] = read-out: Alpha-fetoprotein (AFP) gene, AFP (gene 174); experiment: LTEA_HepaRG_AFP: Life Technologies and Expression Analysis (LTEA) Assay for Alpha-fetoprotein (AFP) gene using HepaRG (AID 2283472)
# Outline: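 Differentiated human HepaRG cells exposed 48 h in serum-free induction medium, 8-point half-log series from 100 uM in 0.5% DMSO, duplicate. AFP mRNA by qRT-PCR, normalized to ACTB, GAPDH, POLR2A; bidirectional fit vs DMSO.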
# BCL2L11 (gene 10018) = experiment: LTEA_HepaRG_BCL2L11: Life Technologies and Expression Analysis (LTEA) Assay for Bcl-2 (BCL2L11) gene using HepaRG (AID 2283473)
# Outline: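 Read-out is BCL2L11 transcript level by qRT-PCR, normalized to three housekeeping genes and fitted bidirectionally against 0.5% DMSO vehicle. HepaRG cells received chemicals for 48 h in serum-free induction medium, 100 uM down in half-log dilutions.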
# Sequence of Broad substrate specificity ATP-binding cassette transporter ABCG2 (Homo sapiens) (Q9UNQ0 whole entry, looked up): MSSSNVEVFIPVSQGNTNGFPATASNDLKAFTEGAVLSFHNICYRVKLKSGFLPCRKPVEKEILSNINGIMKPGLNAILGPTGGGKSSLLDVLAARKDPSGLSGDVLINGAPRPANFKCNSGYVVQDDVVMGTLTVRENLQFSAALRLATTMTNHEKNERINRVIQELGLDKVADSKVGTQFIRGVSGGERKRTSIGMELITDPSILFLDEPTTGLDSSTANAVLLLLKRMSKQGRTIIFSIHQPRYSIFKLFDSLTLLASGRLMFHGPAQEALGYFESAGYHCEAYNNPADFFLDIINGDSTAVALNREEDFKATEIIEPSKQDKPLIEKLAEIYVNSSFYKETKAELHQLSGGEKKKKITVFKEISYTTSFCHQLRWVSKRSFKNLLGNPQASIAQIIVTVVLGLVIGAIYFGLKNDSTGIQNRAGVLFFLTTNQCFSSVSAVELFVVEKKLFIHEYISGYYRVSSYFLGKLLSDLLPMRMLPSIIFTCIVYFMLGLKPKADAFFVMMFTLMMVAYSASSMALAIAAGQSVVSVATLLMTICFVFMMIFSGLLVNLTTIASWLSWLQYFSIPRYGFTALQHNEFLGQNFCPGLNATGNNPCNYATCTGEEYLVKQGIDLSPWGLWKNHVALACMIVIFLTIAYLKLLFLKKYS
Compound,AC50 [1],AC50 [2],AC50 [3],AC50 [4],outcome [5],AC50 [6],AC50 [7],AC50 [8],outcome (BCL2L11 (gene 10018)),outcome [1],outcome [2],outcome [3],outcome [4],outcome [6],outcome [7],outcome [8],AC50 (BCL2L11 (gene 10018))
CCCOCC(=Nc1ccc(Cl)cc1C(F)(F)F)n1ccnc1,78.4 µM (active),15.8 µM (active),72.2 µM (active),15.8 µM (active),inactive,21.7 µM (active),78.5 µM (active),15.8 µM (active),inactive,,,,,,,,
CCOP(=S)(OCC)SCCSCC,,,,,inactive,,,,inactive,inactive,inactive,inactive,inactive,inactive,inactive,inactive,
FC(F)C(F)(F)OCC(Cn1cncn1)c1ccc(Cl)cc1Cl (centres undefined),75.9 µM (active),15 µM (active),53.6 µM (active),55 µM (active),inactive,32.3 µM (active),,20.2 µM (active),inactive,,,,,,inactive,,
CC(C)N(C(=O)SCC(Cl)=C(Cl)Cl)C(C)C,,,,,inactive,,,,inactive,inactive,inactive,inactive,inactive,inactive,inactive,inactive,
S=C1NCCN1,,,0.232 µM (active),,inactive,,12.6 µM (active),,inactive,inactive,inactive,,inactive,inactive,,inactive,
CN(C)C(=O)Nc1cccc(C(F)(F)F)c1,,,,,inactive,,,,,inactive,inactive,inactive,inactive,inactive,inactive,inactive,50 µM (active)
C#CC(C)(C)NC(=O)c1cc(Cl)cc(Cl)c1,27.3 µM (active),,,17.3 µM (active),inactive,,,,inactive,,inactive,inactive,,inactive,inactive,,
CCCCSP(=O)(SCCCC)SCCCC,,50 µM (active),,,inactive,,,50 µM (active),inactive,inactive,,inactive,inactive,inactive,inactive,,
C#CCC1=C(C)C(OC(=O)C2C(C=C(C)C)C2(C)C)CC1=O (centres undefined),19.6 µM (active),9.87 µM (active),,,inactive,,,81.1 µM (active),inactive,,,inactive,inactive,inactive,inactive,,
CCOP(=S)(OCC)Oc1ccc2c(C)c(Cl)c(=O)oc2c1,,13.3 µM (active),,50 µM (active),inactive,,,36.6 µM (active),inactive,inactive,,inactive,,inactive,inactive,,
CCOP(=O)(SC(C)CC)N1CCSC1=O (centres undefined),27.1 µM (active),,,,inactive,,,,inactive,,inactive,inactive,inactive,inactive,inactive,inactive,
CC[C@H](C)[C@H]1O[C@]2(C=C[C@@H]1C)C[C@@H]1C[C@@H](C/C=C(\C)[C@@H](O[C@H]3C[C@H](OC)[C@@H](O[C@H]4C[C@H](OC)[C@@H](NC)[C@H](C)O4)[C@H](C)O3)[C@@H](C)/C=C/C=C3\CO[C@@H]4[C@H](O)C(C)=C[C@@H](C(=O)O1)[C@]34O)O2,13.3 µM (active),14.4 µM (active),13 µM (active),11.9 µM (active),inactive,50 µM (active),50 µM (active),87.7 µM (active),,,,,,,,,12.5 µM (active)
COc1cccc(C(=O)NN(C(=O)c2cc(C)cc(C)c2)C(C)(C)C)c1C,8.52 µM (active),16.7 µM (active),,,inactive,,,7.69 µM (active),inactive,,,inactive,inactive,inactive,inactive,,
CCOC(=O)COc1cc(-c2nn(C)c(OC(F)F)c2Cl)c(F)cc1Cl,50 µM (active),,,,inactive,,,,inactive,,inactive,inactive,inactive,inactive,inactive,inactive,
CC(C1CC1)C(O)(Cn1cncn1)c1ccc(Cl)cc1 (centres undefined),,,,,inactive,,,20.5 µM (active),inactive,inactive,inactive,inactive,,inactive,inactive,,
CN(C)NC(=O)CCC(=O)O,,,,,inactive,,,,inactive,inactive,inactive,inactive,inactive,inactive,inactive,inactive,
CN(C)[C@@H]1C(=O)C(C(N)=O)=C(O)[C@@]2(O)C(=O)C3=C(O)c4c(O)cccc4[C@@](C)(O)[C@H]3[C@H](O)[C@@H]12,,,,,inactive,,,,inactive,inactive,inactive,inactive,inactive,inactive,inactive,inactive,
Nc1c(Cl)cc([N+](=O)[O-])cc1Cl,84.2 µM (active),80.4 µM (active),22.8 µM (active),50 µM (active),inactive,,64.1 µM (active),39.3 µM (active),,,,,,inactive,,,50 µM (active)
CNc1cnn(-c2cccc(C(F)(F)F)c2)c(=O)c1Cl,,17.4 µM (active),,,inactive,,,22 µM (active),inactive,inactive,,inactive,inactive,inactive,inactive,,
